This is an account of results in ChEMBL document CHEMBL3988442, “University of Dundee, Small-Polar-MMV Screening Library” (2021).

Screen size: about 69,000 compounds; about 1,000 (1.4%) showed an effect of 50% or more. This excerpt belongs to a sample that is enriched for strong results.

This experiment has as its system Leishmania donovani. The experiment in a line: Leishmania intramacrophage assay. The experiment is classed as functional, organism-based. On the set-up: scale not given: in the data most compounds retested in dose-response had high values.

Take `CC(Oc1ccc(F)c(F)c1)C(=O)N(CC(N)=O)C1CCCC1` (configuration not stated): under “30.3 µM, […]”, the “Percent Effect” value is reported as -10.08%.

For `CCc1nccn1C1CCCN(C(=O)c2cc3nc(C)ccc3o2)C1` (configuration not stated), where the note is “30 µM, 30.03 µM”, the “Percent Effect” value came out at 3.953%.

For `Cc1nn(C)c2cn(C(C)C(=O)NCc3ccncc3)nc12` (configuration not stated), under “30.3 µM, […]”, the “Percent Effect” value is 59.59%.

With `COc1ccccc1CNC(=O)Cn1ncc2c1c(C)nn2C`, the “Percent Effect” value (30 µM, 30.03 µM) was found to be 13.53%.

With `Cc1nn(C)c2cn(C(C)C(=O)NCc3cccc(F)c3)nc12` (configuration not stated), the “Percent Effect” value (30.3 µM, […]) was -38.24%.

As to `Cc1nc(NCc2ccccn2)c2c(n1)c(C)nn2C`, the “Percent Effect” value (30.3 µM, […]) amounted to 42.28%.

`COc1ccccc1CNC(=O)C(C)N1CC(n2cc(C)cn2)C1` (configuration not stated): for the setting “30.3 µM, […]”, the “Percent Effect” value stood at 25.52%.

On to `Cc1nn(C)c2cn(C(C)C(=O)NCc3ccc(F)cc3)nc12` (configuration not stated), for which the “Percent Effect” value (30.3 µM, […]) came to 25.73%.

Turning to `Cc1nn(C)c2c(NCc3ccccn3)ncnc12`, the “Percent Effect” value (30.3 µM, […]) is 50.68%.

With `Cc1nn(C)c2cn(C(C)C(=O)NCc3cccnc3)nc12` (configuration not stated), the “Percent Effect” value (30 µM, 30.03 µM) is 8.191%.

Consider `CCn1nccc1CNC(=O)C(C)n1cc2c(n1)c(C)nn2C` (configuration not stated), for which, under “30 µM, 30.03 µM”, the “Percent Effect” value is -8.273%.

With `Cc1nn(C)c2cn(C(C)C(=O)NCc3ccccn3)nc12` (configuration not stated), where the note is “30.3 µM, […]”, the “Percent Effect” value is 50.14%.

In the case of `CCc1nc(NCc2ccccn2)c2c(n1)c(C)nn2C`, the “Percent Effect” value (30.3 µM, […]) is given as -38.07%.

Regarding `COc1ccccc1CNC(=O)C(C)n1cc2c(n1)c(C)nn2C` (configuration not stated), for the setting “30.3 µM, […]”, the “Percent Effect” value was found to be 52.43%.

`Cc1nc(NCc2ccc(F)cc2)cc(C(=O)N2CCOCC2)n1`: the “Percent Effect” value (30.3 µM, […]) was 32.39%.

Turning to `Cc1ccc(CN2CCCC3(CCCCN3S(C)(=O)=O)C2)s1.O=C(O)C(F)(F)F` (configuration not stated), for the setting “30.3 µM, […]”, the “Percent Effect” value was 8.751%.

Take `Cn1cnnc1C1CCCN(C(=O)NCCCn2cccn2)C1` (configuration not stated): the “Percent Effect” value (30 µM) is given as 24.48%.

As for `Cn1cnnc1SCc1cc2c(cc1Br)OCO2`, for the setting “30.3 µM, […]”, the “Percent Effect” value is on record as -1.981%.

In the case of `CN(C(=O)c1cccc(OCC(F)F)n1)c1ccc2c(c1)CCO2`, the “Percent Effect” value (30.3 µM, […]) is 24.43%.

Consider `O=C(C1SCCc2sccc21)N1CCN(CCO)CC1` (configuration not stated), for which the “Percent Effect” value (30 µM, 30.03 µM) is listed as -7.988%.

For the compound `Cc1cc(N(C)C)nc(C2(C)CCCN2C(=O)c2ccn(C)n2)n1` (configuration not stated), the “Percent Effect” value (30.3 µM, […]) was found to be 1.341%.

Regarding `COc1ccc(OCCN(C)S(=O)(=O)N2CCOCC2)cc1`, the “Percent Effect” value (30.3 µM, […]) is listed as 11%.

Turning to `CC(C)NC(=O)c1ccc2nnc(C3CN(C)CCN3C)n2c1.O=C(O)C(F)(F)F.O=C(O)C(F)(F)F` (configuration not stated), under “30.3 µM, […]”, the “Percent Effect” value is listed as -3.873%.

For `COc1c(CNCc2cccc(C(=O)N(C)C)c2)c(C)nn1C`, the “Percent Effect” value (30 µM) is given as 37.17%.

For `COc1c(CNCc2ccc(C(=O)N(C)C(C)C)cc2)c(C)nn1C`, for the setting “30 µM”, the “Percent Effect” value is 21.5%.

As to `COc1c(CNCc2ccc(Cn3ccnc3)cc2)c(C)nn1C`, the “Percent Effect” value (30 µM) is recorded as 38.9%.

In the case of `COc1c(CNCc2cccc(Cn3ccnc3C)c2)c(C)nn1C.Cl`, the “Percent Effect” value (30 µM) is given as 52.6%.

On to `COc1c(CNCc2cccc(CN(C)C)c2)c(C)nn1C.Cl`, for which, under “30 µM, 30.03 µM”, the “Percent Effect” value turned out to be 41.69%.

Regarding `COc1c(CNCc2ccccc2Cn2ccnc2)c(C)nn1C`, where the note is “30 µM”, the “Percent Effect” value is 42.31%.

For the compound `COc1c(CNCc2ccc(C(=O)N(C)C)cc2)c(C)nn1C.Cl`, where the note is “30 µM, 30.03 µM”, the “Percent Effect” value was 56.22%.

On to `COc1c(CNCc2cccc(Cn3ccnc3)c2)c(C)nn1C`, for which the “Percent Effect” value (30 µM, 30.03 µM) was 57.06%.

Take `COc1c(CNCc2cccc(Cn3cccn3)c2)c(C)nn1C`: the “Percent Effect” value (30 µM) turned out to be 41.23%.

Turning to `O=C(CN1CCCC(c2ccc(C(=O)O)cc2)C1)NC1CC1` (configuration not stated), the “Percent Effect” value (30 µM, 30.03 µM) was determined as 23.13%.

For `Cc1ccc2cc(C(=O)N3CCCC3Cn3cccn3)[nH]c2c1` (configuration not stated), the “Percent Effect” value (30.3 µM, […]) was 22.94%.

Take `Cc1cnn(CCNCc2ccc(OCc3cccnc3)cc2)c1`: the “Percent Effect” value (30 µM) turned out to be 27.42%.

With `CN(C)C(=O)N1CCOCC2(CCN(c3ccccn3)C2)C1.O=C(O)C(F)(F)F` (configuration not stated), for the setting “30 µM, 30.03 µM”, the “Percent Effect” value came out at 18.14%.

Regarding `O=S1(=O)c2ccccc2C(O)CN1CCO` (configuration not stated), where the note is “30.3 µM, […]”, the “Percent Effect” value came out at 5.205%.

`CCN(CC)c1ccc2ccc(C(=O)O)cn12`: under “30.3 µM, […]”, the “Percent Effect” value is given as 18.9%.

With `CCN(CC)c1ccc2ccc(C(=O)N3CCCCO3)cn12.O=C(O)C(F)(F)F`, under “30.3 µM, […]”, the “Percent Effect” value is 27.79%.

`Cc1nc(-c2ccc(S(=O)(=O)N3CCOCC3)cc2)co1`: for the setting “30.3 µM, […]”, the “Percent Effect” value came to 23.37%.

For the compound `Cc1nn(C)cc1CN1C[C@@H]2CC[C@H](C1)N(Cc1c(C)noc1C)C2=O`, where the note is “30.3 µM, […]”, the “Percent Effect” value is reported as 16.01%.

Take `CN1CCC(c2nc3ccc(-c4cccc(F)c4)cn3n2)CC1.O=C(O)C(F)(F)F`: the “Percent Effect” value (30.3 µM, […]) was 56.26%.

Turning to `CN1CCC(c2nc3ccc(-c4ccccc4)cn3n2)CC1.O=C(O)C(F)(F)F`, the “Percent Effect” value (30.3 µM, […]) is on record as 26.64%.

As to `CCCN1CCC(c2nc3ccc(-c4ccncc4)cn3n2)CC1.O=C(O)C(F)(F)F.O=C(O)C(F)(F)F`, the “Percent Effect” value (30.3 µM, […]) was 22.97%.

In the case of `CCCN1CCC(c2nc3ccc(-c4ccccc4)cn3n2)CC1.O=C(O)C(F)(F)F`, under “30.3 µM, […]”, the “Percent Effect” value came out at 22.28%.

On to `CCN1CCC(c2nc3ccc(NC(C)C)cn3n2)CC1.O=C(O)C(F)(F)F`, for which the “Percent Effect” value (30 µM, 30.03 µM) worked out at 14.23%.

Take `CCCN1CCC(c2nc3ccc(-c4cccc(OC)c4)cn3n2)CC1.O=C(O)C(F)(F)F`: for the setting “30.3 µM, […]”, the “Percent Effect” value was 66.14%.

Take `CCCN1CCC(c2nc3ccc(-c4cccc(F)c4)cn3n2)CC1.O=C(O)C(F)(F)F`: the “Percent Effect” value (30.3 µM, […]) was 49.02%.

On to `CCN1CCC(c2nc3ccc(NC4CCC4)cn3n2)CC1.O=C(O)C(F)(F)F`, for which the “Percent Effect” value (30.3 µM, […]) was 53.52%.

As for `CC(=O)N1CCC(c2nc3ccc(NC4CCC4)cn3n2)CC1.O=C(O)C(F)(F)F`, under “30.3 µM, […]”, the “Percent Effect” value is given as 40.49%.

Take `Cc1cnn(CC2CN(CC(=O)N3CCc4ccccc43)CCO2)c1` (configuration not stated): the “Percent Effect” value (30 µM, 30.03 µM) worked out at 26.31%.

Turning to `CCCN(C(=O)c1cnns1)C1CCCN(Cc2ccccc2)C1` (configuration not stated), for the setting “30.3 µM, […]”, the “Percent Effect” value came out at 15.37%.
